The results in this text go back to PubChem BioAssay (NCATS).

SMILES strings stand for the structures. Values joined by “and” are separate entries in the source; they are usually repeats but may differ in a detail not shown here. Equal values may be shown once. A number with no mark means an inactive call. Results filed as inconclusive are left out. Active and inactive are the calls of the source. Unless noted, no rule for the calls is given here.

Chain of Nuclear receptor subfamily 1 group I member 2 (Rattus norvegicus) (Q9R1A7 whole entry, looked up): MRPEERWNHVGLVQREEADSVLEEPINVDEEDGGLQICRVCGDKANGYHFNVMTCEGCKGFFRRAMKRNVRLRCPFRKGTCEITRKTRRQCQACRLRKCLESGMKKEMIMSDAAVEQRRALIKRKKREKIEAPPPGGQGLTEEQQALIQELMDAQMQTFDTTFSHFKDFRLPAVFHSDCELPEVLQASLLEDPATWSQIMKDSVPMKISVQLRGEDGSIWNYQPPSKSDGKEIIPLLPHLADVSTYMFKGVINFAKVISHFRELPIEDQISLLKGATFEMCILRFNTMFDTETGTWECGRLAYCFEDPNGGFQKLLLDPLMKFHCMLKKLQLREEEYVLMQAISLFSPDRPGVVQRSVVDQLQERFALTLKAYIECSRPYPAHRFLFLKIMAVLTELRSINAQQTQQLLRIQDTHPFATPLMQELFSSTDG

Test system in one experiment: not listed separately
Kind of experiment: qHTS assay to identify inhibitors of the type 1 interferon - major histocompatibility complex class I in skeletal muscle: Counter screen cell viability and HiBit confirmation (AID 1347412; active = well fitted inhibition curve with a large enough effect; also: nearly all actives have a fitted effect of over 60% in size; also: potency is read from the fitted curve at half-maximal effect; as to activity change, negative = inhibition: % is scaled to controls: 0 for no effect and ±100 for the full control effect). Conditions: iHSKM muscle cells + IFN-b, HiBiT or CellTiter-Glo, 24 h; Potency: HiBiT; Viability, at 45.9 µM (top of the series); activity change, negative = inhibition: at the top concentration. The source says:
Assay Submitter (PI): Travis B. Kinder Ph.D. & James Inglese Ph.D. Assay Development and Screening Technology Laboratory (ADST) National Center for Advancing Translational Sciences (NCATS), Rockville, MD National Institute of Health (NIH), Bethesda, Maryland Idiopathic inflammatory myopathies, collectively referred to as myositis, are a group of rare autoimmune diseases characterized by skeletal muscle inflammation, weakness, and usually accompanied by systemic pathologies of the skin, lungs, or vasculature. Current immunosuppressive therapies and glucocorticoids are often not curative and are accompanied by harsh side effects, especially in children with juvenile myositis. We initiated a drug repurposing and development program to identify more targeted, less toxic therapeutics to treat myositis. Although its cause is not known, muscle from a subset of patients have an abundance of the inflammatory type 1 interferon (IFN) and a down-stream product major histocompatibility complex class I (MHC class I), which are both thought to contribute to damage and weakness. We conducted quantitative high throughput screening on 6,576 compounds (4,679 unique) through a series of cell-based assays to identify those that inhibit the IFN-stimulated expression of MHC class I in muscle precursor cells (myoblasts). The compound identification and evaluation strategy utilized a primary screen with reporter-tagged MHC class I in genome-engineered myoblasts, ATP content counter screen for viability, HLA-ABC immunofluorescence secondary screen, and HLA-B RT-qPCR tertiary screen. The primary screen utilized CRISPR/Cas9 genome-engineering of immortalized human myoblasts, C25cl48, where a pro-luminescent reporter HiBit was fused to the C-terminus of endogenous MHC class I allele HLA-B*08:01 (HLA-B HiBit myoblasts). HiBit is an 11 amino acid fragment of NanoLuc luminescent reporter (Promega Corporation), and when complexed to the larger LgBit fragment, the reconstituted enzyme produces light in the presence of furimazine substrate (Schwinn et al., 2018). Briefly, HLA-B HiBit myoblasts were plated into 1536-well plates, treated with 4.0 ng/ml human IFN-beta and 650 inhibitory compounds identified from primary screening in a 12-point, 1:3 titration with a high final concentration of 46 uM. Compounds were pinned into duplicate plates, with one for HiBit confirmation and one for ATP content viability assay. After 24 hrs of treatment, cells were assayed by either Nano-Glo HiBiT Lytic Detection System (Promega) or CellTiter Glo (Promega), and luminescence measured by a ViewLux 1430 Ultra HTS (Perkin Elmer). References: Schwinn MK, Machleidt T, Zimmerman K, Eggers CT, Dixon AS, Hurst R, Hall MP, Encell LP, Binkowski BF, Wood K V. 2018. CRISPR-Mediated Tagging of Endogenous Proteins with a Luminescent Peptide. ACS Chem Biol 13:467-474. doi:10.1021/acschembio.7b00549
PROTOCOL TABLE (as described by Inglese et al., 2007) SEQUENCE No. (e.g., 1, 2, 3, etc.); […] (e.g., Cells, Incubation, Reagent, etc.); VALUE; DESCRIPTION 1a; Cells; 5 uL; Use a Multidrop Combi (Thermo Scientific) to seed 300 cells/well into 16 Greiner 1536 well white/solid bottom, high base, TC plates in 5 ul/well of iHSKM growth medium (GM) without dexamethasone into columns 1+2. Add metal lids with gas-exchange holes 1b; Cells; 5 uL; Use a Multidrop Combi (Thermo Scientific) to seed 300 cells/well into 16 Greiner 1536 well white/solid bottom, high base, TC plates in 5 ul/well of iHSKM GM without dexamethasone + 4 ng/ml IFN-b into columns 3 - 48. Add metal lids with gas-exchange holes 2; Incubate; 1 hr; Incubate at 37 C, 5% CO2, 95% RH 3; Compounds; 23 nl; Use Pin Tool (Wako) to transfer DMSO control, 92 uM final digitonin cytotoxic control, ruxolitinib IFN-b inhibitor control [High Concentration = 80 uM final, 16-pt, 1:2 in duplicate], and library compounds in DMSO. […]
In general terms: Quantitative high-throughput screening tests each substance at several concentrations.
Regarding `CC[C@@H](C)[C@H](NC(=O)[C@H](CC1CCCCC1)NC(=O)c1ccno1)C(=O)N1CCC2(CCc3ccccc32)CC1`, the Potency result is “inactive”.
On the same count and under the same terms, as for `CS(=O)(=O)c1cccc(CNc2nc(Nc3ccc4c(c3)CCC(=O)N4)ncc2C(F)(F)F)c1`, the figure is 11.1 µM (active); as for `CCc1cc(Nc2nccc(-c3c(-c4ccc(OC)c(C(=O)Nc5c(F)cccc5F)c4)nc4ccccn34)n2)c(OC)cc1N1CCC(N2CCN(S(C)(=O)=O)CC2)CC1`, “inactive”; as for `Cc1cc(Nc2nc(N[C@@H](C)c3ncc(F)cn3)ncc2Cl)n[nH]1`, 1.4 µM (active).
For `Cc1cc2c(C(C)C)c(O)c(O)c(C=O)c2c(O)c1-c1c(C)cc2c(C(C)C)c(O)c(O)c(C=O)c2c1O`, the “activity change, negative = inhibition” value is -17.9%.
With `COc1cc(Nc2ncc3c(n2)-c2ccc(Cl)cc2C(c2c(F)cccc2OC)=NC3)ccc1C(=O)O`, the Potency result was “inactive”.
Same read-out and setting: the result for `Cc1cnc(Nc2ccc(OCCN3CCCC3)cc2)nc1Nc1cccc(S(=O)(=O)NC(C)(C)C)c1` reads 6.25 µM (active); that for `COc1c(Cl)cc2c([nH]c3cnccc32)c1NC(=O)c1cccnc1C`, “inactive”.

A further experiment concerns the target Nuclear receptor subfamily 1 group I member 2 (Rattus norvegicus) (UniProt Q9R1A7). The experiment in a line: qHTS assay for small molecule activators of the rat pregnane X receptor (rPXR) signaling pathway (AID 651751). Also: 0% is about no effect. Conditions: rPXR reporter cells, luciferase (One-Glo), 24 h.
Take `O=C1CCC(N2C(=O)c3ccccc3C2=O)C(=O)N1` (stereo not drawn): the max response is 1.73%.
On the same count and under the same terms, the result for `CC(=O)Oc1ccccc1C(=O)O` reads -0.967% and 1.6% and -0.848%; that for `Cc1[nH]c(=O)c(C#N)cc1-c1ccncc1`, 2.46%.
On the same count and under the same terms, the result for `NC[C@H](O)c1ccc(O)c(O)c1` reads 2.15%; that for `O=c1[nH]cnc2[nH]ncc12`, 2.04%; that for `CNC[C@H](O)c1cccc(O)c1`, 1.25%.
On the same count and under the same terms, the result for `Cc1c(C)c2c(c(C)c1O)CCC(C)(COc1ccc(CC3SC(=O)NC3=O)cc1)O2` (stereo not drawn) reads -12.9%; that for `Cn1cnc([N+](=O)[O-])c1Sc1ncnc2nc[nH]c12`, -0.454% and -2.45%; that for `O=NN(CCCl)C(=O)NCCCl`, -1.45%.
On to `NC(=O)c1cnccn1`, for which the max response was -0.614% and 3.04%.
Same read-out and setting: the result for `COc1ccc2nc(S(=O)Cc3ncc(C)c(OC)c3C)[nH]c2c1` (stereo not drawn) reads 14.6%; that for `Cc1ccccc1C(OCCN(C)C)c1ccccc1` (stereo not drawn), 4.25%.
The same measure, in the same setting: as for `CC(C)(Sc1ccc(CCN(CCCCC2CCCCC2)C(=O)NC2CCCCC2)cc1)C(=O)O`, the figure is -3.94%; as for `NS(=O)(=O)c1cc2c(cc1Cl)NC=NS2(=O)=O`, -2.2%.

Test system in another experiment: not listed separately
Kind of experiment: qHTS assay for small molecule activators of the human pregnane X receptor (PXR) signaling pathway (AID 720659). Also: 0% is about no effect. Conditions: DPX-2 HepG2 CYP3A4-luciferase, 24 h; series mostly up to 92.3 µM; activation: at the top concentration.
As to `NC(N)=NC(=O)c1nc(Cl)c(N)nc1N`, the “activation” value is -15.8%.
Same read-out and setting: as for `O=C1CCC(N2C(=O)c3ccccc3C2=O)C(=O)N1` (stereo not drawn), the figure is 26.7%.
`CC(=O)Oc1ccccc1C(=O)O`: the call was inactive.
Regarding `Cc1cc2c(C(C)C)c(O)c(O)c(C=O)c2c(O)c1-c1c(C)cc2c(C(C)C)c(O)c(O)c(C=O)c2c1O`, the “activation” value was -3.42%.
Still for that read-out and setting: as for `NC[C@H](O)c1ccc(O)c(O)c1`, the figure is -2.46%; as for `O=c1[nH]cnc2[nH]ncc12`, -3.36%.
Same read-out and setting: the result for `CNC[C@H](O)c1cccc(O)c1` reads -9.42%.
For `Cn1cnc([N+](=O)[O-])c1Sc1ncnc2nc[nH]c12`, the outcome was inactive.
The same measure, in the same setting: the result for `NC(=O)c1cnccn1` reads “inactive”.
Consider `CC(C)(Sc1ccc(CCN(CCCCC2CCCCC2)C(=O)NC2CCCCC2)cc1)C(=O)O`, for which the “activation” value is 23.4%.
As to `CCCC(CCC)C(=O)O`, the compound was classed as inactive.
